Molecules are shown by their SMILES. Screen size: about 310,000 compounds; about 11,000 (3.5%) were called active. Roughly 8% stayed inconclusive and do not appear here. Calls follow the shape of the dose curve; as a rule, active = well fitted inhibition curve with a large enough effect; inconclusive = small, poorly fitted or top-dose-only effect, or effect the other way; inactive = flat fitted curve, though single readings scatter. The list comes from a sample in which actives are over-represented; it also holds similar structures and randomly drawn compounds. A call without a number means that no potency is given here.
Potency is read from the fitted curve at half-maximal effect.

This assay can be described thus: VP16 counterscreen qHTS for inhibitors of ROR gamma transcriptional activity.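 Also: Gal4-VP16 expression switched on by copper sulfate through the metallothionein promoter; nearly all actives have a fitted effect of over 50% in size.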 The settings on record: Drosophila S2 Gal4-VP16 UAS-luciferase, luminescence, 20 h; series mostly up to 53.6 µM. On the technique in general: The purpose of a counterscreen is to sort out artefacts and off-target activity.
On to `Cc1ccc(S(=O)Cc2ccc(C(=O)N3CCN(C4CCCCC4)CC3)o2)cc1` (stereo not drawn), for which the Potency result is “inactive”.

Turning to `NS(=O)(=O)c1ccc(CCNC(=O)c2nc(CS(=O)(=O)c3ccc(Cl)cc3)no2)cc1`, the Potency result is “inactive”.

Consider `COc1ccc2cc(S(=O)(=O)Nc3ccccn3)ccc2c1`, for which the Potency entry was “inactive”.

Consider `Cc1cc(C)cc(NC(=S)NCCc2c[nH]c3ccccc23)c1`, for which the Potency was 12.6 µM (active).

Turning to `O=C(CN1CCN(Cc2ccccc2)CC1)Nc1ccc(F)c(F)c1`, the Potency entry is “inactive”.

In the case of `COc1cccc(NC(=O)CCc2nnc3ccc(N4CCC(C)CC4)nn23)c1`, the Potency entry is “inactive”.

With `Cc1ncoc1C(=O)N1CCCC(C(=O)c2ccc3c4c(cccc24)CC3)C1` (stereo not drawn), the Potency entry was “inactive”.

Consider `Cc1nn(CC(=O)NCc2ccccn2)c(C)c1[N+](=O)[O-]`, for which the Potency result is “inactive”.

`Cc1ccc(CC2S/C(=C(/C#N)C(=O)N3CCOCC3)N(c3ccccc3)C2=O)cc1` (stereo not drawn): the Potency entry is “inactive”.

With `CCOc1c(Br)cc(/C=C2\C(=O)N(CCC#N)N=C2C)cc1OC`, the Potency was 11.2 µM (active).

As for `O=C(C1CC1)N1N=C(c2ccc(Br)cc2)CC1(O)C(F)(F)F` (stereo not drawn), the Potency entry was “inactive”.

Consider `Cc1cccn2cc(-c3cccc(S(=O)(=O)N4CCCCC4)c3)nc12`, for which the Potency result was “inactive”.

On to `CC1CCN(c2ccc(C(=O)NCc3ccc4c(c3)OCO4)cc2[N+](=O)[O-])CC1`, for which the Potency entry was “inactive”.

In the case of `Cc1ccc(S(=O)(=O)N(C)CC(=O)NCCc2c[nH]c3ccccc23)cc1`, the Potency entry is “inactive”.

Take `COc1cccc(NC(=O)N2C3CCCC2CC(NC(C)=O)C3)c1` (stereo not drawn): the Potency entry is “inactive”.

With `Cc1cc(NC(=O)CSc2nc(=O)cc(N)n2-c2ccc(F)cc2)no1`, the Potency result was “inactive”.

On to `C/C(=N\NC(=O)C(N)=O)c1ccc2c(c1)OCCO2`, for which the Potency entry is “inactive”.

As for `COc1cccc(/C=N/NC(=O)c2[nH]nc3c2CCc2ccccc2-3)c1O`, the Potency was 0.794 µM (active).

For `C/C(=N\NC(=O)Cc1ccc(Br)cc1)c1cccnc1`, the Potency entry is “inactive”.

For the compound `Cc1ccc(S(=O)(=O)Nc2nc(C)cc(N/N=C/c3ccc(O)cc3)n2)cc1`, the Potency result is “inactive”.

As to `Cn1nccc1C(=O)N1CCCC(C(=O)c2ccc(Oc3ccccc3)cc2)C1` (stereo not drawn), the Potency result was “inactive”.

With `CN(C)c1ccc(/C=C/C(=O)c2ccc(C(C)(C)C)cc2)cc1[N+](=O)[O-]`, the Potency result was “inactive”.

As to `COc1cc2c(cc1OC)C(C)N(S(=O)(=O)c1cnc(Cl)c(Cl)c1)CC2` (stereo not drawn), the Potency result was “inactive”.
